Targets with a hit are over-represented here; the source holds about 8,800 in all. About 0.5% of all pairs of compound and target were hits.
How the values were obtained:
Experiment in all cases: log2 fold change, soluble protein after heating vs DMSO (PISA); higher = thermal stabilisation; K562 lysate, 10 uM; active = over 0.2 and 3.5 SD of the protein, either way, in both replicates (recomputed)
alvocidib = compound: CN1CC[C@H](c2c(O)cc(O)c3c(=O)cc(-c4ccccc4Cl)oc23)[C@H](O)C1 [alvocidib]
Method in brief: (§1)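 Values give the log-two fold change in thermal stability against solvent controls, from duplicates. Crude K562 extract at 1 mg/mL protein, made by dounce homogenisation in PBS pH 7.4 with 1 mM MgCl2, was treated with 10 μM compound for 30 min. After 3 min heating across 48°C-58°C, aliquots were pooled, adjusted to 0.5% NP-40 at 4°C and centrifuged at 21,000xg for 90 min. The supernatant was measured by TMTpro 16plex LC-MS/MS with channel sums equalised.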

Tubastatin A = compound: CN1CCc2c(c3ccccc3n2Cc2ccc(C(=O)NO)cc2)C1 [Tubastatin A]
Method in brief: as §1

[1] = compound: CNC(=O)C1=CC=CC=C1NC2=NC(=NC=C2Cl)NC3=C(C=C(C=C3)N4CCOCC4)OC
Method in brief: as §1

defactinib = compound: CNC(=O)c1ccc(Nc2ncc(C(F)(F)F)c(NCc3nccnc3N(C)S(C)(=O)=O)n2)cc1 [defactinib]
Method in brief: as §1

[2] = compound: CNc1nc(-c2ccc3c(N)n[nH]c3c2)cc(N2C[C@@H](C(=O)NC3CCCCC3)CC[C@H]2C)n1
Method in brief: as §1

encorafenib = compound: COC(=O)N[C@@H](C)CNc1nccc(-c2cn(C(C)C)nc2-c2cc(Cl)cc(NS(C)(=O)=O)c2F)n1 [encorafenib]
Method in brief: as §1

[3] = compound: COC(=O)[C@H](CCSC)NC(=O)C1=C(C=C(C=C1)NC[C@H](CS)N)C2=CC=CC=C2
Method in brief: as §1

alisertib = compound: COc1cc(Nc2ncc3c(n2)-c2ccc(Cl)cc2C(c2c(F)cccc2OC)=NC3)ccc1C(=O)O [alisertib]
Method in brief: as §1

[4] = compound: COc1cc2nc(-c3cc(F)ccc3O)nc(N[C@@H]3CNC[C@H]3C(C)(C)O)c2cc1OC
Method in brief: as §1

gefitinib = compound: COc1cc2ncnc(Nc3ccc(F)c(Cl)c3)c2cc1OCCCN1CCOCC1 [gefitinib]
Method in brief: as §1

lapatinib = compound: CS(=O)(=O)CCNCc1ccc(-c2ccc3ncnc(Nc4ccc(OCc5cccc(F)c5)c(Cl)c4)c3c2)o1 [lapatinib]
Method in brief: as §1

pictilisib = compound: CS(=O)(=O)N1CCN(Cc2cc3nc(-c4cccc5[nH]ncc45)nc(N4CCOCC4)c3s2)CC1 [pictilisib]
Method in brief: as §1

crizotinib = compound: C[C@@H](Oc1cc(-c2cnn(C3CCNCC3)c2)cnc1N)c1c(Cl)ccc(F)c1Cl [crizotinib]
Method in brief: as §1

[5] = compound: C[C@H](C1=CC=C(C=C1)C(=O)NC2=C3C=CNC3=NC=C2)N
Method in brief: as §1

duvelisib = compound: C[C@H](Nc1ncnc2nc[nH]c12)c1cc2cccc(Cl)c2c(=O)n1-c1ccccc1 [duvelisib]
Method in brief: as §1

gandotinib = compound: Cc1cc(Nc2cc(CN3CCOCC3)c3nc(C)c(Cc4ccc(Cl)cc4F)n3n2)n[nH]1 [gandotinib]
Method in brief: as §1

tozasertib = compound: Cc1cc(Nc2cc(N3CCN(C)CC3)nc(Sc3ccc(NC(=O)C4CC4)cc3)n2)n[nH]1 [tozasertib]
Method in brief: as §1

doramapimod = compound: Cc1ccc(-n2nc(C(C)(C)C)cc2NC(=O)Nc2ccc(OCCN3CCOCC3)c3ccccc23)cc1 [doramapimod]
Method in brief: as §1

bafetinib = compound: Cc1ccc(NC(=O)c2ccc(CN3CC[C@H](N(C)C)C3)c(C(F)(F)F)c2)cc1Nc1nccc(-c2cncnc2)n1 [bafetinib]
Method in brief: as §1

[6] = compound: Cc1cccc(CC(=O)N2CCc3c2ccc(-c2cn(C)c4ncnc(N)c24)c3F)n1
Method in brief: as §1

Measured: log2 fold change

SMAD2 (UniProt Q15796)
inactive: alvocidib -0.058 | Tubastatin A 0.009 | [1] 0.167 | defactinib 0.01 | [2] 0.038 | encorafenib -0.01 | [3] 0.03 | alisertib -0.069 | [4] 0.006 | gefitinib 0.016 | lapatinib -0.006 | pictilisib -0.042 | crizotinib -0.055 | [5] -0.073 | duvelisib -0.066 | gandotinib -0.006 | tozasertib -0.027 | doramapimod -0.025 | bafetinib -0.005 | [6] 0.06

SLC11A2 isoform 3 (UniProt P49281)
Sequence of UniProt P49281 (P49281 whole entry, looked up): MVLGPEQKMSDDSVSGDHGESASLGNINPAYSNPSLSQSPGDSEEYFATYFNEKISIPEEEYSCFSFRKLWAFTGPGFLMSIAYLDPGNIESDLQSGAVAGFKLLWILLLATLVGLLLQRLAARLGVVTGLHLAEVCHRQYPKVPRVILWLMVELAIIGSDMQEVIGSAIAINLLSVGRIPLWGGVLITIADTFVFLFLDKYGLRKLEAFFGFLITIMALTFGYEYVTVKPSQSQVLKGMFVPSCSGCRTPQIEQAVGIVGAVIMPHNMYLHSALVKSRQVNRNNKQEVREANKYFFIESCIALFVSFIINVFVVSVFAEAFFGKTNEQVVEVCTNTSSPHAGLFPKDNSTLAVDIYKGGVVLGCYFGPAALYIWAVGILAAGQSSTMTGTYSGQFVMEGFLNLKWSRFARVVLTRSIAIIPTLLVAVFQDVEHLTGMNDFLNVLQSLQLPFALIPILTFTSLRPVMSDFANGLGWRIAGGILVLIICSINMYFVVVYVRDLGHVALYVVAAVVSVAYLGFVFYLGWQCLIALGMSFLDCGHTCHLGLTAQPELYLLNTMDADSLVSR
inactive: alvocidib -0.032 | Tubastatin A -0.047 | [1] 0.031 | defactinib -0.001 | [2] -0.008 | encorafenib 0.063 | [3] -0.027 | alisertib 0.128 | [4] 0.021 | lapatinib 0 | pictilisib -0.014 | crizotinib -0.004 | [5] -0.052 | duvelisib -0.025 | gandotinib 0.033 | tozasertib -0.08 | doramapimod -0.018 | bafetinib 0.035 | [6] 0.036
active: gefitinib 0.295

SMG6 (UniProt Q86US8)
Sequence of UniProt Q86US8 (Q86US8 whole entry, looked up): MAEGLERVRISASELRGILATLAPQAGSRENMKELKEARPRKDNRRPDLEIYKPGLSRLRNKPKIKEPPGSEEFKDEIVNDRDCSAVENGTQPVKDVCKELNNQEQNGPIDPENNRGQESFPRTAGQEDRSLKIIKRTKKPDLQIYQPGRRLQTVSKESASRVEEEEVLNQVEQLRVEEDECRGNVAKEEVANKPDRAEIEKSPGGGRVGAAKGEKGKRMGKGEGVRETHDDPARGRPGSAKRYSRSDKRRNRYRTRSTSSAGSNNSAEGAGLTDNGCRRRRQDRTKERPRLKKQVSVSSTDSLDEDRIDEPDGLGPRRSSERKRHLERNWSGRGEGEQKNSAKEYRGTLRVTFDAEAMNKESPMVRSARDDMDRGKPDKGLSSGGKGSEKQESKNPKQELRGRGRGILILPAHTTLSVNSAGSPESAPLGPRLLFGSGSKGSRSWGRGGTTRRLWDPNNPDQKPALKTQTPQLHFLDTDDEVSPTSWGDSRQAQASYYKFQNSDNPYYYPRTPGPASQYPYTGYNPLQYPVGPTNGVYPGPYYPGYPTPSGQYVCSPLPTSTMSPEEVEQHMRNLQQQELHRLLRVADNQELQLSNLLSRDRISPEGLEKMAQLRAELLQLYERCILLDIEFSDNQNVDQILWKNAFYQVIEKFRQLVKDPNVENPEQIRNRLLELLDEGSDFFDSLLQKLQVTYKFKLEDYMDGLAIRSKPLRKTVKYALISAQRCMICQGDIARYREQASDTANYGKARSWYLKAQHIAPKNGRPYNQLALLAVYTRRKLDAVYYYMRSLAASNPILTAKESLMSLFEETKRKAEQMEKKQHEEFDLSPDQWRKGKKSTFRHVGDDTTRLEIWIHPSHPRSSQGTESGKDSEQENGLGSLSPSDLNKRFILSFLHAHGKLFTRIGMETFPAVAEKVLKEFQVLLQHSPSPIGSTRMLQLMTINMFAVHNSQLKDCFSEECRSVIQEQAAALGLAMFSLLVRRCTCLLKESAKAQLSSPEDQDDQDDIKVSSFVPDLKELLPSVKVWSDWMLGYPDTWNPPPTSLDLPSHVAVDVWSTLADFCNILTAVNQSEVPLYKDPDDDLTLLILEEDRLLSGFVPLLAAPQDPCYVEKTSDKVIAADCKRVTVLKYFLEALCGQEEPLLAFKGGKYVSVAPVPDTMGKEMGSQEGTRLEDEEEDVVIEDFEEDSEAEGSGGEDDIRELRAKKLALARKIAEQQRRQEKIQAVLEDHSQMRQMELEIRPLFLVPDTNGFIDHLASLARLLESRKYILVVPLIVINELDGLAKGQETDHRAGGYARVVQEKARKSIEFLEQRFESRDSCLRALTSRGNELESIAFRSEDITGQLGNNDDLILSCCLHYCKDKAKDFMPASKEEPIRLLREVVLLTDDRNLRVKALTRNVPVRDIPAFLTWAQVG
inactive: alvocidib -0.067 | Tubastatin A -0.062 | [1] -0.112 | defactinib -0.027 | [2] -0.059 | encorafenib 0.148 | [3] -0.01 | alisertib -0.044 | [4] 0.008 | gefitinib -0.069 | lapatinib 0.009 | pictilisib -0.032 | crizotinib 0.028 | [5] -0.097 | duvelisib -0.1 | gandotinib 0.025 | tozasertib -0.096 | doramapimod 0.051 | bafetinib -0.049 | [6] 0.039

SH3BP5L (UniProt Q7L8J4)
Sequence of UniProt Q7L8J4 (Q7L8J4 whole entry, looked up): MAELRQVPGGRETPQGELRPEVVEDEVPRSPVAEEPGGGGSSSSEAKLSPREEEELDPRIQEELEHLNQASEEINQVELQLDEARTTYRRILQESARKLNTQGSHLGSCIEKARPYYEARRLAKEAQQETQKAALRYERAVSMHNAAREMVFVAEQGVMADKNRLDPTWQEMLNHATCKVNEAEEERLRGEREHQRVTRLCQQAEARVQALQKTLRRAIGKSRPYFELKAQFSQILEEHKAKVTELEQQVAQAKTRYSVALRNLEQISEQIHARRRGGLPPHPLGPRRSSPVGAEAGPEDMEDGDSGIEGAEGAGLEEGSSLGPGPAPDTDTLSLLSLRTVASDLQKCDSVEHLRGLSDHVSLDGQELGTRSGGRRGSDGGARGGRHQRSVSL
inactive: alvocidib -0.003 | Tubastatin A -0.012 | [1] 0.036 | defactinib -0.003 | [2] -0.015 | encorafenib 0.058 | [3] -0.047 | alisertib 0.021 | [4] 0.015 | gefitinib 0.001 | lapatinib 0.006 | pictilisib -0.004 | crizotinib -0.01 | [5] -0.05 | duvelisib 0.001 | gandotinib 0.031 | tozasertib 0.098 | doramapimod -0.044 | bafetinib 0.001 | [6] 0.015

SLC38A1 (UniProt Q9H2H9)
inactive: alvocidib -0.111 | Tubastatin A 0.022 | [1] -0.026 | defactinib -0.016 | [2] -0.054 | encorafenib 0.019 | [3] -0.045 | alisertib -0.021 | [4] 0.011 | gefitinib 0.073 | lapatinib -0.008 | pictilisib -0.01 | crizotinib -0.064 | [5] -0.218 | duvelisib 0.048 | gandotinib 0.096 | tozasertib 0.026 | doramapimod -0.009 | bafetinib 0.003 | [6] 0.095

SMC3 (UniProt Q9UQE7)
inactive: alvocidib -0.009 | Tubastatin A 0.006 | [1] 0.003 | defactinib 0.002 | [2] -0.036 | encorafenib -0.007 | [3] 0.002 | alisertib 0.005 | [4] -0.013 | gefitinib -0.005 | lapatinib 0.007 | pictilisib 0.006 | crizotinib 0.011 | [5] 0.037 | duvelisib -0.01 | gandotinib -0.013 | tozasertib 0.001 | doramapimod -0.007 | bafetinib -0.021 | [6] -0.012

SMN1 (UniProt Q16637)
Sequence of UniProt Q16637 (Q16637 whole entry, looked up): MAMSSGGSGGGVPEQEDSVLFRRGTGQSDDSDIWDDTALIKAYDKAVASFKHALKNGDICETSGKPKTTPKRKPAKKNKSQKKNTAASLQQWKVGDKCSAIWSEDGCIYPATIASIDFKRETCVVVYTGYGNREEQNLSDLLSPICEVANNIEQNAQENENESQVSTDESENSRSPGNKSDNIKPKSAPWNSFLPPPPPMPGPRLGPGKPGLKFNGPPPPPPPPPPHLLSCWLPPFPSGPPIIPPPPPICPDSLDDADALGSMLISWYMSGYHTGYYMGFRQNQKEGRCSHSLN
inactive: alvocidib -0.05 | Tubastatin A -0.173 | [1] 0.017 | defactinib -0.023 | [2] -0.01 | encorafenib 0.03 | [3] 0.149 | alisertib 0.062 | [4] -0.024 | gefitinib -0.064 | lapatinib 0.086 | pictilisib 0.035 | crizotinib -0.183 | [5] -0.031 | duvelisib 0.021 | gandotinib -0.056 | tozasertib 0.049 | doramapimod 0.022 | bafetinib 0.036 | [6] 0.158

STAT2 (UniProt P52630)
inactive: alvocidib 0.02 | Tubastatin A -0.183 | [1] 0.016 | defactinib -0.03 | [2] -0.018 | encorafenib 0.023 | [3] -0.014 | alisertib 0.006 | [4] 0.004 | gefitinib -0.023 | lapatinib 0.005 | pictilisib -0.024 | crizotinib -0.146 | [5] 0.008 | duvelisib 0.004 | gandotinib -0.082 | tozasertib 0.047 | doramapimod 0.037 | bafetinib -0.078 | [6] 0.093

SMG7 (UniProt Q92540)
inactive: alvocidib -0.003 | Tubastatin A 0.008 | [1] 0.018 | defactinib 0.076 | [2] -0.017 | encorafenib 0.025 | [3] 0.202 | alisertib 0.015 | [4] 0.132 | gefitinib 0.032 | lapatinib 0.101 | pictilisib 0.1 | crizotinib 0.043 | [5] -0.035 | duvelisib 0.026 | gandotinib -0.018 | tozasertib 0.026 | bafetinib -0.008 | [6] 0.022
active: doramapimod -0.257

STK24 (UniProt B4DR80)
inactive: alvocidib -0.029 | Tubastatin A 0.02 | [1] -0.022 | defactinib 0.11 | [2] -0.008 | encorafenib -0.012 | [3] -0.039 | alisertib -0.037 | [4] 0.078 | gefitinib -0.052 | lapatinib 0.006 | pictilisib 0 | crizotinib 0.044 | [5] 0.034 | duvelisib -0.016 | gandotinib 0.089 | tozasertib 0.001 | doramapimod -0.054 | bafetinib 0.004 | [6] 0

SPNS1 (UniProt Q9H2V7)
Sequence of UniProt Q9H2V7 (Q9H2V7 whole entry, looked up): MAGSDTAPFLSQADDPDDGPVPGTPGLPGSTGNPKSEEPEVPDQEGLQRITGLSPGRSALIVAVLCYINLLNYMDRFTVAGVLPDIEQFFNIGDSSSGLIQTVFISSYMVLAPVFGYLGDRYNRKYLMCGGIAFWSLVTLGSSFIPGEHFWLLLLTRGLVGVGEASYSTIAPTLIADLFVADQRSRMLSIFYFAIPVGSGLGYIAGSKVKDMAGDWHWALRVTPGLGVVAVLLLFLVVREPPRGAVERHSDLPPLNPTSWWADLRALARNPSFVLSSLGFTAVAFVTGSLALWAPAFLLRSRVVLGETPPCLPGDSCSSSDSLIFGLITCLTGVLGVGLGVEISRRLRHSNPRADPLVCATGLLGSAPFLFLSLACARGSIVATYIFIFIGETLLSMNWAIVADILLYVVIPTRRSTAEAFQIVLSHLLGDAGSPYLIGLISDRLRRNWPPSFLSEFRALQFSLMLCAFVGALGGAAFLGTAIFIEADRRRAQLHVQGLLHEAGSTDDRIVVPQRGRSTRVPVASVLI
inactive: alvocidib -0.118 | Tubastatin A 0.034 | [1] 0.06 | defactinib 0.095 | [2] -0.03 | encorafenib 0.019 | [3] -0.031 | alisertib 0.047 | [4] 0.019 | gefitinib -0.015 | lapatinib 0.025 | pictilisib -0.038 | crizotinib -0.004 | [5] -0.042 | duvelisib 0.04 | gandotinib 0.032 | tozasertib -0.073 | doramapimod 0.014 | bafetinib -0.054 | [6] 0.052

SSU72 (UniProt Q9NP77)
Sequence of UniProt Q9NP77 (Q9NP77 whole entry, looked up): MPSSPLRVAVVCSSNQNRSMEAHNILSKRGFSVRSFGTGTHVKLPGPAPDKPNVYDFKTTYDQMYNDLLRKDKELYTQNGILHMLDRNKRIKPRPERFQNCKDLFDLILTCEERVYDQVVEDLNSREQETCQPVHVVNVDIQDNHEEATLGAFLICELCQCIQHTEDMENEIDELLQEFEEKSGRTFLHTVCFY
inactive: alvocidib -0.127 | Tubastatin A -0.05 | [1] -0.035 | defactinib -0.026 | [2] -0.032 | encorafenib -0.04 | [3] 0.183 | alisertib -0.016 | [4] -0.013 | gefitinib -0.004 | lapatinib -0.02 | pictilisib 0.008 | crizotinib -0.042 | duvelisib -0.004 | gandotinib 0.134 | tozasertib -0.074 | doramapimod 0.057 | bafetinib -0.052 | [6] 0.166
active: [5] -0.288

SMARCA4 (UniProt P51532)
Sequence of UniProt P51532 (P51532 whole entry, looked up): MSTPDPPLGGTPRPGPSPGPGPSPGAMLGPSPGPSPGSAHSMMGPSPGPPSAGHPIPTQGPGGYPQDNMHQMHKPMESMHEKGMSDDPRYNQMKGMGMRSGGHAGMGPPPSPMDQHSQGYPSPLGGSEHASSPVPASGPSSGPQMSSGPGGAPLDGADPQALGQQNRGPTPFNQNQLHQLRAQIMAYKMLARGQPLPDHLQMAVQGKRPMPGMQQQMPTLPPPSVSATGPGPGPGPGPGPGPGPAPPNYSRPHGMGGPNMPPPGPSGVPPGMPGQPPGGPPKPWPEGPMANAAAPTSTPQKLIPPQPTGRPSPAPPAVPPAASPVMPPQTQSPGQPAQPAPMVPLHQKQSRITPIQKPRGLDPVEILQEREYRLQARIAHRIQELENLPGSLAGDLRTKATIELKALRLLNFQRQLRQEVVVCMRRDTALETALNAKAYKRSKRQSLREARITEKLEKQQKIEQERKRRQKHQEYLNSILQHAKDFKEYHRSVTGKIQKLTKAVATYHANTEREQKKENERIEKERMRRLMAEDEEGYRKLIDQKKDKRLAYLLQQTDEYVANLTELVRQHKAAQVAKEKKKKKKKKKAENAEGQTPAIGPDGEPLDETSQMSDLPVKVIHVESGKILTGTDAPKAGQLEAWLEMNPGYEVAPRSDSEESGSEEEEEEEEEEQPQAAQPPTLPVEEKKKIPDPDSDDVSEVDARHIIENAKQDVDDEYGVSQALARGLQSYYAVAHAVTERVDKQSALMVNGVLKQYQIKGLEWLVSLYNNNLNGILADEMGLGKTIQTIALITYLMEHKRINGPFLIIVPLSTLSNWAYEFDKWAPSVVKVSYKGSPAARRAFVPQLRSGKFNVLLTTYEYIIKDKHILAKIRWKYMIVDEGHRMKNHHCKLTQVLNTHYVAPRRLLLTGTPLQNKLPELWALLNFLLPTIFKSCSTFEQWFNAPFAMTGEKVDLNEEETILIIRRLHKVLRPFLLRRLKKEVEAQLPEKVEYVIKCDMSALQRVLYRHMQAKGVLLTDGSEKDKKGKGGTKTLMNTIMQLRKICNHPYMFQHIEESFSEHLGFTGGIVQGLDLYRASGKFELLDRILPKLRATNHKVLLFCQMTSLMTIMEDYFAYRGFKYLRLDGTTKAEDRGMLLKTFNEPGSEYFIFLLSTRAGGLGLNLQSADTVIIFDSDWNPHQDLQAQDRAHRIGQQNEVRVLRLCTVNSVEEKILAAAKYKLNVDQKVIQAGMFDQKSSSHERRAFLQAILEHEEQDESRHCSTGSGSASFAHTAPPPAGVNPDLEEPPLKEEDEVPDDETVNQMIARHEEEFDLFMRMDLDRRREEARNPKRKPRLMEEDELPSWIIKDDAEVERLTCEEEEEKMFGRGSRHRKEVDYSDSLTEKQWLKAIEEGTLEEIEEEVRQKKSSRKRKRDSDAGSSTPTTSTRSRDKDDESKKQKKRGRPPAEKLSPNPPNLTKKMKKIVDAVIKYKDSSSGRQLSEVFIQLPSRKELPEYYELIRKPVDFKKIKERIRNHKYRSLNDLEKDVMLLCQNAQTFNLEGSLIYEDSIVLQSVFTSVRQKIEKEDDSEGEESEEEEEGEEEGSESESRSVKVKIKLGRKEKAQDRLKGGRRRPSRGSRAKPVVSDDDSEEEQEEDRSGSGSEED
inactive: alvocidib 0.004 | Tubastatin A -0.078 | [1] -0.007 | defactinib 0.002 | [2] -0.003 | encorafenib 0.021 | [3] 0.056 | alisertib 0.019 | [4] -0.002 | gefitinib -0.001 | lapatinib -0.029 | pictilisib -0.008 | crizotinib -0.01 | [5] -0.009 | duvelisib -0.003 | gandotinib -0.022 | tozasertib 0.012 | doramapimod 0.008 | bafetinib -0.008 | [6] 0.054

SLC30A9 (UniProt Q6PML9)
inactive: alvocidib 0 | Tubastatin A 0.022 | [1] 0.002 | defactinib 0.064 | [2] 0.023 | encorafenib 0.032 | [3] 0.05 | alisertib -0.008 | [4] -0.079 | gefitinib -0.01 | lapatinib -0.007 | pictilisib -0.054 | crizotinib -0.043 | [5] -0.423 | duvelisib 0.048 | gandotinib 0.008 | tozasertib -0.003 | doramapimod 0.036 | bafetinib -0.161
active: [6] 0.312

STOML2 (UniProt Q9UJZ1)
inactive: alvocidib -0.017 | Tubastatin A 0.095 | [1] -0.009 | defactinib 0.017 | [2] 0.022 | encorafenib -0.007 | [3] -0.055 | alisertib -0.004 | [4] 0.052 | gefitinib 0.08 | lapatinib 0.013 | pictilisib -0.021 | crizotinib 0.028 | [5] 0.089 | duvelisib 0.035 | gandotinib 0.015 | tozasertib 0.012 | doramapimod -0.032 | bafetinib 0.033 | [6] -0.023

SLC29A2 (UniProt Q14542)
active: [5] -0.558
inactive: alvocidib -0.134 | Tubastatin A -0.018 | [1] 0.187 | defactinib -0.011 | [2] -0.042 | encorafenib 0.025 | [3] 0.007 | alisertib -0.031 | [4] 0.008 | gefitinib 0.046 | lapatinib -0.006 | pictilisib 0.04 | crizotinib -0.068 | duvelisib 0.083 | gandotinib 0.159 | tozasertib 0.035 | doramapimod -0.023 | bafetinib 0.045 | [6] 0.146

— the supplement of paper PMC10849652
